# Data as given in PubChem BioAssay.
# The source made the active and inactive calls.
# Key:
# [1] = small molecules captured by biotinylated probe aFSTL3 – biochemical, small-molecule microarray, fluorescence 635/667, stem cell growth factor project, primary screen (AID 1064); details: higher = more signal;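 also: measures binding of the biotinylated anti-FSTL3 antibody to printed compounds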
# [2] = binders from COS7 lysate, DM2A8 probe, primary screen, torsin A project, cell lysate, small-molecule microarray, fluorescence 635/667 (AID 1065); details: higher = more signal, COS7 lysate expressing mutant human TOR1A
# [3] = small molecules captured by biotinylated probe aFGF2 – biochemical, small-molecule microarray, fluorescence 635/667, stem cell growth factor project, primary screen (AID 1067); details: higher = more signal;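 also: measures binding of biotinylated aFGF2 protein to printed compounds on slides; z-score merges feature fluorescence and signal-to-noise across triplicate slides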
# [4] = small molecules captured by biotinylated probe aFGF10 – biochemical, small-molecule microarray, fluorescence 635/667, stem cell growth factor project, primary screen (AID 1071); details: higher = more signal;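 also: score merges 667 nm spot intensity and signal to noise from triplicate slides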
# [5] = target: Neurogenic locus notch homolog protein 2 (Homo sapiens) (UniProt Q04721); test: small molecules binding Notch2 protein – biochemical, small-molecule microarray, 635 nm fluorescence, stem cell growth factors, primary screen (AID 1073); details: higher = more signal
# [6] = target: Pro-neuregulin-1, membrane-bound isoform (Homo sapiens) (UniProt Q02297); test: small molecules binding neuregulin-1 protein – biochemical, small-molecule microarray, fluorescence 635/667, psychiatric disease protein project, primary screen (AID 1075); details: NRG1 binding, 635 nm fluorescence, higher = more signal;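 also: score combines 667 nm spot fluorescence with signal to noise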
# Pro-neuregulin-1, membrane-bound isoform (Homo sapiens), sequence (Q02297 whole entry, looked up, the tested form may be a part, canonical isoform): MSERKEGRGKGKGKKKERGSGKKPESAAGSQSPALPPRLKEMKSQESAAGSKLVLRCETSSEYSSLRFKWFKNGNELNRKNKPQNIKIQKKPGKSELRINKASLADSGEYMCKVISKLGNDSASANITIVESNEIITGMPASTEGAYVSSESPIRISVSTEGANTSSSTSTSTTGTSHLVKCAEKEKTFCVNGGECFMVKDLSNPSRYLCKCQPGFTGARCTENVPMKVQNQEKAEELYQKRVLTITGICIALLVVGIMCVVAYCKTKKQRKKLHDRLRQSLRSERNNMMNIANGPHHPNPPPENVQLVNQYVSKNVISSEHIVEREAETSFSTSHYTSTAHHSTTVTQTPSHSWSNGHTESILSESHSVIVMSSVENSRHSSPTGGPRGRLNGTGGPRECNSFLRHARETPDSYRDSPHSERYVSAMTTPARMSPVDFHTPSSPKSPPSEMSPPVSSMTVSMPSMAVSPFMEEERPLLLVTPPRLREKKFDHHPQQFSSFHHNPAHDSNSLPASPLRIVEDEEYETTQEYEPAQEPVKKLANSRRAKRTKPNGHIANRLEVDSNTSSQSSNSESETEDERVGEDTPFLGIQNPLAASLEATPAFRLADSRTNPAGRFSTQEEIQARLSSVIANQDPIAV
# [7] = system: Neuregulin-1 EGF-like domain; test: small molecules binding NRG1 EGF domain – biochemical, small-molecule microarray, 635 nm fluorescence, primary screen (AID 1081); details: higher = more signal;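 also: binding of the protein to compounds printed on small-molecule microarray slides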
# [8] = FRG1 expression reporter modulators in myotubes – cell-based, C2C12 myotubes, firefly/Renilla luciferase, luminescence, FRG1 inhibition for FSHD, primary screen (AID 1084); details: FRG1 promoter luciferase, higher = more signal, called active from +8 up or from −8 down
# [9] = small molecules captured by biotinylated probe aFST – biochemical, small-molecule microarray, fluorescence 635/667, stem cell growth factor project, primary screen (AID 1086); details: higher = more signal;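 also: score merges 667 nm fluorescence with signal-to-noise of each printed compound spot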
# [10] = binders of probe aHhip on microarray, primary screen, stem cell growth factor project, biochemical, small-molecule microarray, fluorescence 635/667 (AID 1087); details: higher = more signal;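 also: score merges spot fluorescence at 667nm with spot signal to noise ratio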
# [11] = system: PRMT1 (protein arginine N-methyltransferase 1); test: small molecules binding arginine methyltransferase PRMT1 – biochemical, small-molecule microarray, 635 nm fluorescence, primary screen (AID 1088); details: higher = more signal;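 also: binding of Prmt1 protein to compounds spotted on small-molecule microarray slides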
# [12] = growth effects on S. cerevisiae YJM789 – YJM789 clinical isolate, OD600, 24 h, basal, primary screen (AID 1089); details: higher = more signal, called active from +8 up or from −8 down;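 also: growth of clinical yeast isolate S. cerevisiae YJM 789 seeded 1000 cells per well; test concentration not given here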
# [13] = S. pombe growth modifiers, basal conditions – strain 972, OD600, 24 h, no modulator, primary screen (AID 1090);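 also: basal condition with compound alone and no growth modifier present; test concentration not given here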; details: S. pombe 972 growth, higher = more signal, called active from +8 up or from −8 down
# [14] = budding yeast growth modifiers under rapamycin – strain BY4716, OD600, 96 h, primary screen (AID 1091); also: test concentration not given here; details: S. cerevisiae BY4716 + rapamycin, higher = more signal, called active from +8 up or from −8 down
# [15] = target: Torsin-1A-interacting protein 2 (Homo sapiens) (UniProt Q8NFQ8); test: small molecules binding lysate-expressed LULL1 – cell lysate, human LULL1 lysate, 635/667 nm fluorescence, primary screen (AID 1092); details: small-molecule microarray, hLULL1 lysate binding, 635 nm fluorescence; higher = more signal;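 also: probe is lysate of COS7 cells overexpressing human LULL1; score merges per-feature 667 nm fluorescence with signal-to-noise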
# Torsin-1A-interacting protein 2 (Homo sapiens), sequence (Q8NFQ8 whole entry, looked up): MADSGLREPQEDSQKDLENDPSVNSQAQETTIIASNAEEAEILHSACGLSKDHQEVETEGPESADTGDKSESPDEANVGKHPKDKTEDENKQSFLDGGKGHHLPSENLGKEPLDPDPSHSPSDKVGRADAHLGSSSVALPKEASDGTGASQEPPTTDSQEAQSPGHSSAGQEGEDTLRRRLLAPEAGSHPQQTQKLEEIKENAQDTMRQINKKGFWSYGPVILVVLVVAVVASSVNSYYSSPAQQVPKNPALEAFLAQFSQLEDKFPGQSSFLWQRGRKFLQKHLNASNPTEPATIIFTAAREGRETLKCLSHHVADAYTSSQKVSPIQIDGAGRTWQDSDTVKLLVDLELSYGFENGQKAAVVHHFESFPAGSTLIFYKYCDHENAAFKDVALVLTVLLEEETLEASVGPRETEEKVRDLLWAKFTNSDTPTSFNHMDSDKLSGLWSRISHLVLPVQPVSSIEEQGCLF
# [16] = optical density change of DRC41 E. coli – strain DRC41, OD650, 24 h, E. coli filamentation project, primary screen (AID 1093);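 also: MC1000 strain lacking acrAB efflux and sulA so SOS filamentation is blocked; test concentration not given here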; details: E. coli DRC41 growth, higher = more signal, called active from +8 up or from −8 down
# [17] = probe aLefty2 binding to arrayed compounds – biochemical, biotinylated probe, 635/667 nm fluorescence, primary screen (AID 1094); details: small-molecule microarray, higher = more signal;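 also: score merges spot fluorescence near 667 nm with spot signal-to-noise ratio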
# [18] = system: Noggin (protein binding on small-molecule microarray); test: small molecules binding Noggin protein – biochemical, 635/667 nm fluorescence, primary screen (AID 1095); details: 635 nm fluorescence, higher = more signal;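 also: score merges 667 nm feature fluorescence with signal to noise over triplicate slides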
# [19] = target: Neurogenic locus notch homolog protein 3 (Homo sapiens) (UniProt Q9UM47); test: small molecules binding NOTCH3 protein – biochemical, 635/667 nm fluorescence, primary screen (AID 1096); details: small-molecule microarray, 635 nm fluorescence, higher = more signal
# Neurogenic locus notch homolog protein 3 (Homo sapiens), sequence (Q9UM47 whole entry, looked up): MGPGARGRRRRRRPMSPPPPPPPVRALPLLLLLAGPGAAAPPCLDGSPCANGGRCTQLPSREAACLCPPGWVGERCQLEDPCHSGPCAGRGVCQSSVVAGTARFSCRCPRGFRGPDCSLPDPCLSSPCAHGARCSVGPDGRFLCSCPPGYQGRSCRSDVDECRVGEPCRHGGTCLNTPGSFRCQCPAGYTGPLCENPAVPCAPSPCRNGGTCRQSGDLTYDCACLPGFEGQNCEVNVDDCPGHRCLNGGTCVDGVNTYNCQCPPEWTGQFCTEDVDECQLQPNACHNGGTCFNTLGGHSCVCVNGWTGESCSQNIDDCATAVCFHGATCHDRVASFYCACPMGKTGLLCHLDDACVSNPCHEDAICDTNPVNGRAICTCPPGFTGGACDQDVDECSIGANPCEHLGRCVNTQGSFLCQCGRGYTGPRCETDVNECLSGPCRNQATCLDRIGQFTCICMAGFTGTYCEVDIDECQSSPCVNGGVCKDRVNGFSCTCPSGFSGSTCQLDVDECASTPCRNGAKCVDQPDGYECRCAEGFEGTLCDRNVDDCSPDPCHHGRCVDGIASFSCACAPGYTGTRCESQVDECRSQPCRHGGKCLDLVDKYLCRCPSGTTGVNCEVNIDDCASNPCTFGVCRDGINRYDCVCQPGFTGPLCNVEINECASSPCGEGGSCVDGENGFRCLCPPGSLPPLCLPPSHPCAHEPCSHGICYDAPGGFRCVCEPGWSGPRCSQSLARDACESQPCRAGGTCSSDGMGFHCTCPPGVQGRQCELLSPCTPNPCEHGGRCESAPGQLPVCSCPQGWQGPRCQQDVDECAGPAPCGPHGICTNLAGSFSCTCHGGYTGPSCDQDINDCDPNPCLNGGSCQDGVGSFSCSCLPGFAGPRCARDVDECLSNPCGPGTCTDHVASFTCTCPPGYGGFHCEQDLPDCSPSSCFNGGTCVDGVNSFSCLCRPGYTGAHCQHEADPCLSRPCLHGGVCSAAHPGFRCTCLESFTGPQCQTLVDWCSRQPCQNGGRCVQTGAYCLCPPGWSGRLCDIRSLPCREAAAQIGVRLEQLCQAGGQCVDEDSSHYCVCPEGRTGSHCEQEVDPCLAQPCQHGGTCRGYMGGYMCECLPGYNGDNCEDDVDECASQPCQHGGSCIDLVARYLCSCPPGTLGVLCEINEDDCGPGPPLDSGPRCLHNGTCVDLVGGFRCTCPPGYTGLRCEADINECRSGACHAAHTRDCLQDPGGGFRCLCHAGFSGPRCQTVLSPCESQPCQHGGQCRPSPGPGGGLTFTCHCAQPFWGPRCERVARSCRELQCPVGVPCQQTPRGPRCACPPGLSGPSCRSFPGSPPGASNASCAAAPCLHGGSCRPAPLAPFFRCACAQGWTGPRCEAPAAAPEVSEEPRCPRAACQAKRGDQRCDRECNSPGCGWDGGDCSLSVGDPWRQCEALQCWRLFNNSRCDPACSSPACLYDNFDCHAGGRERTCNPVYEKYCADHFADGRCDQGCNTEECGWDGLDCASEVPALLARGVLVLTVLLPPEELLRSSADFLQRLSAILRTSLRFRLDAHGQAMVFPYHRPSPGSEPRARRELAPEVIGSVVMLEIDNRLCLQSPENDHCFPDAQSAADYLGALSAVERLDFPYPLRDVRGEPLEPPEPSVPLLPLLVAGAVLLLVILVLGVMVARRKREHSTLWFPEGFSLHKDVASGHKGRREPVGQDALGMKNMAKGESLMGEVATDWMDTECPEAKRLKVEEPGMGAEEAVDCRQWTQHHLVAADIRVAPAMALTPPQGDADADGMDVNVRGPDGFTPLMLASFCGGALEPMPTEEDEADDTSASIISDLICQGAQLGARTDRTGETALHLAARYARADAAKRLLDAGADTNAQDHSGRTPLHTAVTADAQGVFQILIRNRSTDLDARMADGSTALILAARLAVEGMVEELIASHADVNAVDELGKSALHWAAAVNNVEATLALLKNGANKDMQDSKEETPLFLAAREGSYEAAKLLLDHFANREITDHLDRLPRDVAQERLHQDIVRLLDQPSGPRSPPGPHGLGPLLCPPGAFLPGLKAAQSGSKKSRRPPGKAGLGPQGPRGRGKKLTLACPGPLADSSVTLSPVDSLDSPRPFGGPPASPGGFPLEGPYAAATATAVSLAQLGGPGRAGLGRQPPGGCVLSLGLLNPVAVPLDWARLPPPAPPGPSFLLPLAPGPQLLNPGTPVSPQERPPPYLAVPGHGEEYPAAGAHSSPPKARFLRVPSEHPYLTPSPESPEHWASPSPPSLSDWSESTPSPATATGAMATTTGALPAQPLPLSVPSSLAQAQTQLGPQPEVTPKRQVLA
# [20] = probe aEGFR binding to arrayed compounds – biochemical, biotinylated probe, 635/667 nm fluorescence, primary screen (AID 1097); details: small-molecule microarray, higher = more signal;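 also: probe is a biotinylated anti-EGFR antibody binding compounds printed on slides; score combines fluorescence near 667 nm and signal to noise of each spot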
Compound,composite z-score [1],composite z-score [2],composite z-score [3],composite z-score [4],composite z-score [5],composite z-score [6],composite z-score [7],z-score [8],composite z-score [9],composite z-score [10],composite z-score [11],z-score [12],z-score [13],z-score [14],composite z-score [15],z-score [16],composite z-score [17],composite z-score [18],composite z-score [19],composite z-score [20]
CCOC(=O)C1CCCCN1 (stereo not given),0.267,0.0953,0.119,0.989,0.931,0.153,0.765,-0.102 (inactive),0.74,1.96,1.08,-0.0725 (inactive),0.438 (inactive),0.363 (inactive),1.16,-0.0508 (inactive),0.697,0.458,0.738,0.641
CC(C)OC(=O)C=C1C[C@@H](c2ccc(C(F)(F)F)cc2)O[C@@H](c2ccc(C(F)(F)F)cc2)O1,-0.187,1.92,-0.0288,0.891,-0.316,1.08,1,0.337 (inactive),0.0006,-0.214,1.16,-1.84 (inactive),-7.12 (inactive),-1.52 (inactive),2.66,0.374 (inactive),-0.241,0.105,0.324,-0.195
COC(=O)c1c2oc(c1C(=O)OC)C(=O)N(Cc1ccccc1)Cc1cn(nn1)C[C@H](Cc1ccccc1)NC(=O)N[C@H](CO)CC2,-0.462,-0.277,-0.105,0.138,-0.0194,0.229,1.1,-0.736 (inactive),0.0118,0.0092,0.707,-3.16 (inactive),-1.15 (inactive),0.0108 (inactive),1.69,0.101 (inactive),-0.256,0.698,0.43,-0.11
